# Screening data from PubChem BioAssay.
# MazF activator – activators of E. coli MazEF toxin-antitoxin RNase, primary screen, biochemical, fluorescence, uHTS; Endoribonuclease toxin MazF (Escherichia coli (strain K12)), P0AE70; FAM/BHQ RNA-DNA oligo cleavage fluorescence, 5 h; activation, % at 20 µM; 0.32% of 350,000 active; AID 504720, 2011; in the data active = activation above about 50%
# Target sequence (P0AE70 whole entry, looked up): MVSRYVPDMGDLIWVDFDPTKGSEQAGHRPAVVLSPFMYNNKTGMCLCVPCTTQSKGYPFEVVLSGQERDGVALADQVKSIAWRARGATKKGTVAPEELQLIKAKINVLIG
# Anthrax LF inh2 – Bacillus anthracis LF protease inhibitors, primary screen, biochemical, multiplex microsphere, MLPCN library. inhibition, % at 10 µM. multiplex microsphere protease cleavage assay. 0.12% of 360,000 active; also: plate controls were buffer without enzyme for full effect and enzyme alone for no effect
# BH1578 lux ind – inducers of Vibrio cholerae quorum light production without autoinducers, primary screen, BH1578 luxS cqsA deficient, single point | V. cholerae BH1578 lux reporter, luminescence, 6 h | activation, % at 18.7 µM | 0.16% of 350,000 active | AID 588436, 2011; in the data active = activation mostly above about 9.7%, no sharp cut-off; inconclusive = no clear call, values can overlap the other calls; inactive = mostly below about 3.7%
# BoNT A protease – BoNT/A light chain protease inhibitors, primary screen, biochemical, flow cytometry, MLPCN library. Botulinum neurotoxin type A light chain protease (Clostridium botulinum A str. ATCC 3502). inhibition, % at 10 µM. AID 588499, 2011. 0.17% of 360,000 active. multiplex microsphere protease substrate cleavage; also: plate controls were buffer without enzyme for full effect and enzyme alone for no effect
# Bead autofluor – flagged as autofluorescent in microsphere protease counterscreen; compound autofluorescence counterscreen, microsphere flow cytometry; active compounds read high; fluorescence intensity (concentration not given with the values); 3.1% of 360,000 active; in the data active = fluorescence intensity above about 16000; inconclusive = no clear call, values can overlap the other calls
# BoNT F protease – BoNT/F light chain protease inhibitors, primary screen, biochemical, flow cytometry, MLPCN library | Botulinum neurotoxin type F light chain protease (Clostridium botulinum) | Multiplex microsphere protease cleavage assay | inhibition, % at 10 µM | 0.22% of 360,000 active; in the data active = inhibition above about 35%, passing the limit was not always enough; inconclusive = no clear call, values can overlap the other calls; also: plate controls were buffer without enzyme for full effect and enzyme alone for no effect
# The depositor's hits bear a star; i = inactive; ? = inconclusive; nt = not tested or not shown. A selection: hits, their analogues and other compounds. The true share with any hit is near 3.9%. Rule as the data show it, unless noted: active = inhibition above about 30%; inconclusive = no clear call, values can overlap the other calls; inactive = below that.
SMILES,MazF activator,Anthrax LF inh2,BH1578 lux ind,BoNT A protease,Bead autofluor,BoNT F protease
O=C1c2ccccc2C(=O)N1c1ccc(S(=O)(=O)N2CCCCC2)cc1,-9,-18,-1,1,3787,?
CCC(=O)Oc1ccc(-c2nc(-c3cccnc3)no2)cc1,-8,4,i,-3,20402*,-4
Cc1ccc(CNc2ncccc2-c2nc3cc(Cl)ccc3o2)cc1,-7,0,-6,1,22598*,0
CC(C)Nc1ccc(C(CC(N)=O)NC(=O)Cc2ccc(Br)cc2)cc1[N+](=O)[O-] (centres undefined),-3,-6,i,0,3249,1
COc1ccc(OC)c(N=Cc2c(O)c3ccccc3oc2=O)c1,78*,19,0,-5,3571,?
CCCn1c(SC(C)C(=O)O)nc2ccccc21 (centres undefined),2,-2,i,2,21928*,4
Cc1c(/C=N/NC(=O)C(C)(C)Oc2ccc(Cl)cc2)cnn1C,2,0,-3,-1,11508,-11
CC(C)C[C@H]1CNC(=S)N1C[C@H]1CCCN1C[C@H](Cc1ccccc1)N1C[C@H](Cc2ccc(O)cc2)N(CCc2ccccc2)C1=S,nt,-6,nt,-1,6050,-13
CC1(C)CC(=NOC(=O)c2ccccc2)CC(C)(C)N1,1,1,0,2,19903*,3
C=CCOC(=O)COc1ccc2c(C)c(CC)c(=O)oc2c1,4,-1,i,-1,23645*,-3
CCOc1cccc2cc(-c3csc(NC(=O)CCC(=O)N4CCC(C)CC4)n3)c(=O)oc12,-5,0,i,-1,22950*,-2
COc1ccc(C2C(C(=O)Nc3cccnc3)=C(C)Nc3nc(-c4cccs4)nn32)cc1OC (centres undefined),8,-2,1,0,6093,2
N#Cc1ccsc1NC(=O)c1ccccn1,9,2,-1,2,22222*,3
CCN(CC)S(=O)(=O)c1cccc(C(=O)NC2CCCCC2)c1,2,1,-3,?,21448*,-1
COc1ccc(C(CNC(=O)c2ccc(Cl)c(S(=O)(=O)N3CCCC3)c2)N2CCCC2)cc1 (centres undefined),-8,-2,-1,-10,30581*,26
Cn1cccc1/C=C1\SC(=Nc2ccccc2)NC1=O,-7,13,-1,2,3910,36*
CCOC(=O)COc1ccc(Oc2nc(C)cc(OC)n2)nn1,-1,0,0,4,21448*,4
O=c1[nH]c(SCc2ccccc2Cl)nc2c1CCCC2,-7,1,i,-1,20115*,-3
Cc1ccc2c(N)c(C)ccc2c1,2,-5,i,1,3425,12
COC(=O)c1ccc2nc(C)c(C)nc2c1,-7,-2,i,?,20620*,0
CC1CCCC(C(=O)O)N1C(=O)CCSC(=O)c1ccccc1 (centres undefined),0,-3,0,2,22094*,3
COc1cc(OC)c(NC(=S)Nc2cc(Cl)cc(Cl)c2)cc1Cl,60*,-2,0,-1,2685,0
COc1cccc(C(=O)CN(C(=O)c2ccc(Cl)c(Cl)c2)N2C(=O)C3CCCCC3C2=O)c1 (centres undefined),-2,-3,-1,-2,17192*,-3
COc1cccc(CN2C(=O)CCC2(C)C(=O)NC2CCCCC2)c1 (centres undefined),-11,-7,0,0,4481,-7
COc1ccc(CCNC(=O)CN(c2ccc(OC)c(OC)c2)S(=O)(=O)c2ccc(C)cc2)cc1,0,-4,0,-3,3620,25
SMILES,MazF activator,Anthrax LF inh2,BH1578 lux ind,BoNT A protease,Bead autofluor,BoNT F protease
CCN(CC)C1CC(=O)N(c2cccc(Cl)c2)C1=O (centres undefined),7,5,0,0,3311,-9
CC1CCCCC1n1c(=S)[nH]c2ccccc2c1=O (centres undefined),5,-13,1,-2,23138*,-2
CC1(C(=O)NCc2ccccc2)CCC(=O)N1CCOc1ccccc1 (centres undefined),nt,-10,nt,1,3913,0
O=C(Cc1ccccc1[N+](=O)[O-])Nc1ccc(S(=O)(=O)N2CCCC2)cc1,nt,-1,0,0,?,?
CSc1nc(=O)n2cccc(C)c2n1,1,-1,i,-5,21767*,-5
CC(C)CNC(=S)NC1CCCC1,-7,-2,i,?,20457*,-4
CCCn1nnc(NCc2ccc(OCc3cccs3)c(OC)c2)n1,7,-2,i,-1,17112*,-2
N#CCC1c2ccccc2CCN1C(=O)Nc1cccc(Cl)c1 (centres undefined),2,-9,0,-2,23621*,-6
Cc1cc(C)c(NC(=O)Cn2nnc(C(=O)Nc3ccc(F)cc3F)c2N)c(C)c1,-10,-2,i,-2,5358,-2
O=C(O)c1cc(Nc2nc(N3CCOCC3)nc(N3CCOCC3)n2)ccc1Cl,-3,-2,0,0,5301,-8
CCOc1ccc(Nc2nc(N3CCOCC3)nc(N3CCOCC3)n2)cc1,2,nt,i,nt,nt,nt
O=C(CN1CCOCC1)Nc1ccc(-c2nc3ccccc3[nH]2)cc1,-1,0,i,-2,23886*,-5
O=C(NNc1nc(-c2ccccc2)cs1)c1ccccc1,11,-11,-5,0,22139*,-3
COc1ccc(S(=O)(=O)NN(C)C(=O)c2nn(-c3ccccc3)ccc2=O)cc1,15,-10,i,-1,3607,2
N=c1c(S(=O)(=O)c2ccc(Cl)cc2)cc2c(=O)n3ccccc3nc2n1CCc1ccccc1,nt,-1,0,3,5658,-2
Cc1ccccc1-n1ncc(C(C)NC(=O)c2ccccc2)c1C (centres undefined),3,-2,1,0,2200,6
O=C(Nc1ccnn1C1CCN(C/C=C/c2ccccc2)CC1)c1ccccc1Cl,-6,-56,i,-240,56855*,-411
CCOC(=O)[C@@H]1[C@H]2COc3ccc(Br)cc3[C@H]2N2C(=O)N(c3ccc(F)cc3)C(=O)[C@@]12C,-2,-5,5,-1,4111,-12
COc1ccc(N(CC(=O)NCC2CCCO2)S(=O)(=O)c2c(C)noc2C)cc1 (centres undefined),5,-2,i,?,23408*,-6
CCOC(=O)c1c(-n2c(C)cc(/C=C3/C(=O)NC(=O)N(CC)C3=O)c2C)sc2c1CCCC2,-13,-5,i,1,3493,7
c1ccc(Cn2nnc3c(N4CCOCC4)ncnc32)cc1,2,-7,0,-1,5708,-7
O=C1c2cccnc2C(=O)N1c1cccc([N+](=O)[O-])c1,3,4,i,-5,3326,10
